Several values for one entry are separate records, joined by “and”; a condition that tells them apart may be missing. Equal values may be shown once. Inconclusive results are not listed. Entries that show only a call come without a potency. Unmarked numbers belong to inactive results. Activity calls are given as the source filed them. Calls follow the shape of the dose curve; as a rule, active = well fitted cell-killing curve with a large enough effect; inconclusive = small, poorly fitted or top-dose-only effect, or effect the other way; inactive = no such curve, though single readings can be large or run the other way.
What was measured:
[1] = Viability qHTS for spleen associated tyrosine kinase inhibitor (SYKi) naive MV4-11 cells (AID 1963823); conditions: MV4-11 AML viability, CellTiter-Glo luminescence, 72 h; series mostly up to 45 µM; also: nearly all actives have a fitted effect of over 40% in size
Method in brief: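 Viability of MV4-11 AML cells lacking prior SYK inhibitor exposure is scored by CellTiter-Glo luminescence following 72 hr compound incubation at 37 C, 5% CO2, seeded at 500 cells per well.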

[2] = Viability qHTS for spleen associated tyrosine kinase inhibitor (SYKi) drug resistant MV4-11 cells (AID 1963824); conditions: SYKi-resistant MV4-11 viability, CellTiter-Glo, 72 h; series mostly up to 45 µM; also: nearly all actives have a fitted effect of over 35% in size
Method in brief: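 CellTiter-Glo luminescence, read 10 min after reagent addition, reports viability after a 72 hr compound exposure. Cells are an MV4-11 line made resistant to SYK inhibition, seeded at 500 per well onto compound-containing plates.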
Potency is read from the fitted curve at half-maximal effect.

| Structure (SMILES) | viability (% of control) [1] | viability, % of control [2] | Potency [1] | Potency [2] |
| --- | --- | --- | --- | --- |
| C[C@@H](O)[C@H](N)C(=O)N1CCC[C@H]1C(=O)N1CCC[C@H]1C(=O)N[C@H](C(N)=O)[C@@H](C)O | 90.2% [at 9.25 µM] | 81.3% [at 9.25 µM] | – | – |
| COC(=O)C1=CO[C@@H](O[C@@H]2O[C@H](CO)[C@@H](O)[C@H](O)[C@H]2O)[C@H]2[C@@H]1[C@H](O)[C@H](O)[C@]2(C)O | – | – | inactive | inactive |
| COc1cccc(C(=O)NCCNc2nc3cc(C)cc(C)c3cc2C#N)c1 | – | – | inactive | inactive |
| C[C@@H]1CC[C@]2(C(=O)O[C@@H]3O[C@H](CO)[C@@H](O)[C@H](O)[C@H]3O)CC[C@]3(C)C(=CCC4[C@@]5(C)C[C@@H](O)[C@H](O)[C@@](C)(C(=O)O[C@H]6[C@H](O)C[C@@]7(C)C(CC[C@]8(C)C7CC=C7[C@H]9[C@](C(=O)O[C@@H]%10O[C@H](CO)[C@@H](O)[C@H](O)[C@H]%10O)(CC[C@@H](C)[C@@]9(C)O)CC[C@]78C)[C@@]6(CO)C(=O)O)C5CC[C@]43C)[C@@H]2[C@]1(C)O (stereo partly specified) | 65.2% [at 9.25 µM] | 103% [at 9.25 µM] | – | – |
| COc1ccc(C(=O)Nc2ncc(-c3ccc(C(=O)O)cc3)s2)cc1 | – | – | 0.461 µM (active) | 0.461 µM (active) |
| COC1CC(O[C@H]2CC[C@@]3(C)C(CCC4C3[C@H](OC(C)=O)[C@@H](OC(=O)/C=C/c3ccccc3)[C@]3(C)C(C(C)=O)CC[C@]43O)C2)OC(C)C1OC1CC(OC)C(OC2CC(OC)C(OC3OC(C)C(OC4OC(CO)C(O)C(O)C4O)C(OC)C3O)C(C)O2)C(C)O1 (stereo partly specified) | 48.3% [at 9.25 µM] | 45.7% [at 9.25 µM] | – | – |
| COC(=O)C1=CO[C@@H](O[C@@H]2O[C@H](CO)[C@@H](O)[C@H](O)[C@H]2O)[C@H]2[C@@H]1CC(OC)O[C@@H]2C (stereo partly specified) | – | – | inactive | inactive |
| O=C(Nc1ccc(S(=O)(=O)Nc2ccccc2Cl)c(Cl)c1)c1ccccn1 | – | – | inactive | 20.6 µM (active) |
| C=C(C)C1CC2(CO)C(=CC1=O)CCC(O)C2C (stereo unspecified) | – | – | inactive | inactive |
| C/C(=N\N=C(N)N)c1ccc(NC(=O)Nc2ccc(/C(C)=N/N=C(N)N)cc2)cc1 | – | – | 2.06 µM (active) | 0.731 µM (active) |
| CC1(C)CC[C@]2(C(=O)O)CC[C@]3(C)C(=CCC4[C@@]5(C)C[C@@H](O)[C@H](O)C(C)(C)C5CC[C@]43C)[C@@H]2[C@@H]1O (stereo partly specified) | – | – | inactive | inactive |
| COc1cc2c(cc1O)CC[C@H]1[C@@H]2CC[C@]2(C)[C@H](O)CC[C@@H]12 | – | – | 0.58 µM (active) | 0.731 µM (active) |
| CC1CCC2(C(=O)O)CCC3(C)C(=CCC4C5(C)CCC(O)C(C)(CO)C5CCC43C)C2C1(C)O (stereo unspecified) | – | – | inactive | inactive |
| C=C(C)[C@@H]1CC[C@]2(C)CC[C@]3(C)[C@H](CC[C@@H]4[C@@]5(C)CC[C@@H](O)C(C)(C)[C@@H]5CC[C@]43C)[C@@H]12 | – | – | inactive | inactive |
| COc1ccc(CCO[C@@H]2O[C@H](CO[C@@H]3OC[C@H](O)[C@H](O)[C@H]3O)[C@@H](O)[C@H](O)[C@H]2O)cc1 | – | – | inactive | inactive |
| C=C1CCC2C(C)(C)C(O)CCC2(C)C1CCC(C)CCO (stereo unspecified) | – | – | 9.04 µM (active) | 12.8 µM (active) |
| COc1cc(O[C@@H]2O[C@H](CO)[C@@H](O)[C@H](O)[C@H]2O)c(CCC(=O)OC[C@H]2O[C@@H](Oc3cc(OC)c(C4OC(=O)C(C)(O)C4O)cc3CCC(=O)O)[C@H](O)[C@@H](O)[C@@H]2O)cc1C1OC(=O)C(C)(O)C1O (stereo partly specified) | 77% [at 9.25 µM] | 81.1% [at 9.25 µM] | – | – |
| NC1CCCN(c2c(/C=C3\SC(=O)NC3=O)cccc2-c2ccccc2)C1 (stereo unspecified) | – | – | 2.06 µM (active) and 3.72 µM (active) | 8.2 µM (active) and 13.2 µM (active) |
| COC[C@@H](c1ccc(C(F)(F)F)cc1)N1CCN(C2(C)CCN(C(=O)c3c(C)ncnc3C)CC2)C[C@@H]1C | – | – | inactive | 18.6 µM (active) |
| CN(C)CCCCC(=O)Nc1ccc(NC(=S)NC(=O)c2ccc(C(C)(C)C)cc2)cc1 | – | – | 1.3 µM (active) | 1.46 µM (active) |
| CCCCCCCCCCCCCCCCC(C(=O)O)C(O)(CC(=O)O)C(=O)O (stereo unspecified) | – | – | inactive | inactive |
| CC(=O)N[C@@H](Cc1c[nH]c2ccccc12)C(=O)N[C@@H](CCC(=O)O)C(=O)N[C@@H](Cc1cnc[nH]1)C(=O)N[C@@H](CC(=O)O)C(=O)Nc1ccc2c(C(F)(F)F)cc(=O)oc2c1 | – | – | inactive | inactive |
| C=C1C2(CCC(=O)OC2(C)C)CC(OC(=O)/C(C)=C/C)C2(C)C13OC14C(=O)OC(C)(C(=O)C12C(=O)OC4C)C3OC(C)=O (stereo unspecified) | – | – | inactive | inactive |
| CCOC(=O)c1cc(C#N)c(N2CCC(C(=O)NS(=O)(=O)Cc3ccccc3)CC2)nc1C | – | – | inactive | inactive |
| Nc1ncnc2c1c(-c1ccc(Oc3ccccc3)cc1)nn2[C@@H]1CCCNC1 | – | – | 0.206 µM (active) | 0.259 µM (active) |
| C=C1C(=O)O[C@@H]2[C@H]3C(C)=CC(=O)C3=C(C)[C@@H](OC(=O)/C(C)=C\C)[C@H](O)[C@@H]12 | – | – | 3.21 µM (active) | 1.43 µM (active) |
| COc1cc(O)cc(C)c1C(=O)OC1C(CO)OC(n2ccc(=O)[nH]c2=O)C1OC(C)=O (stereo unspecified) | – | – | 5.63 µM (active) | inactive |

| Structure (SMILES) | viability (% of control) [1] | viability, % of control [2] | Potency [1] | Potency [2] |
| --- | --- | --- | --- | --- |
| C[C@H](Oc1cc(-n2cnc3ccc(CN4CCN(C)CC4)cc32)sc1C(N)=O)c1ccccc1C(F)(F)F | – | – | 1.03 µM (active) | 0.58 µM (active) |
| CC1(C(=O)O)CCCC2(C)C3=CCC4CC3(CCC12)CC4CO (stereo unspecified) | – | – | inactive | inactive |
| O=C(OC[C@H]1O[C@H](O[C@]2(CO)O[C@H](CO)[C@@H](O)[C@@H]2O)[C@H](O)[C@@H](O)[C@@H]1O)c1ccccc1 | – | – | inactive | inactive |
| O=c1c2cccnc2n(-c2cccc([N+](=O)[O-])c2)c(=O)n1Cc1ccncc1 | – | – | inactive | inactive |
| NCC(=O)O | – | – | inactive | inactive |
| C=C1C(=O)OC2CC(C)=C(C(C)CCCO[C@@H]3O[C@H](CO)[C@@H](O)[C@H](O)[C@H]3O)C(O)C12 (stereo partly specified) | – | – | inactive | inactive |
| COC(=O)c1ccc(=O)c2nc3/c(=C/O)c(O)cc(=O)c3[nH]c12 | – | – | inactive | inactive |
| C/C(=C\CCC(C)C1=CCC2(C)OC3=C(CC12)C(=O)C(O)CC3)CO (stereo unspecified) | – | – | inactive | inactive |
| CCCCc1nc(C)c(CC(=S)N(C)C)c(=O)n1Cc1ccc(-c2ccccc2-c2nn[nH]n2)cc1 | – | – | inactive | inactive |
| CCOC(=O)CCC(=O)O[C@H]1[C@H](O[C@@H]2[C@@H](C)[C@H](O[C@H]3C[C@@](C)(OC)[C@@H](O)[C@H](C)O3)[C@@H](C)C(=O)O[C@H](CC)[C@@](C)(O)[C@H](O)[C@@H](C)C(=O)[C@H](C)CC2(C)O)O[C@H](C)C[C@@H]1N(C)C (stereo partly specified) | – | – | inactive | inactive |
| CC1(C)CCCC2(C)C1CC=C1C(=O)OC(O)C12O (stereo unspecified) | – | – | inactive | inactive |
| C/C=C(\C)C(=O)OC[C@H]1O[C@H](O[C@H]2O[C@H](CO)[C@@H](O)[C@H](O)[C@H]2O[C@@H]2O[C@H](CO)[C@@H](O)[C@H](O)[C@H]2O)[C@H](O[C@@H]2O[C@H](CO)[C@@H](O)[C@H](O)[C@H]2O)[C@@H](O)[C@@H]1O | – | – | inactive | inactive |
| CC1OC(OC2C(C)OC(OC3C(OC(=O)/C=C/c4ccc(O)cc4)C(CO)OC(OC4(COC(=O)/C=C/c5ccc(O)cc5)OC(CO)C(O)C4O)C3OC3OCC(O)(CO)C3O)C(O)C2O)C(O)C(O)C1O (stereo unspecified) | 86.5% [at 9.25 µM] | 112% [at 9.25 µM] | – | – |
| CC12CC34C=CC(=O)C(C)(CCC(=O)O)C3C(CC1C4)O2 (stereo unspecified) | – | – | inactive | inactive |
| CCc1c(Cl)c(O)c(Cl)c(O)c1C(=O)O[C@H]1[C@H](O)[C@H](OC)[C@H](OC/C2=C\C=C\C[C@H](O)/C(C)=C\[C@H](CC)[C@@H](O[C@@H]3OC(C)(C)[C@@H](OC(=O)C(C)C)[C@H](O)[C@@H]3O)/C(C)=C/C(C)=C/C[C@@H]([C@@H](C)O)OC2=O)O[C@@H]1C | – | – | 7.09 µM (active) | 3.99 µM (active) |
| C[C@H](NC(=O)C(C)(C)Oc1ccc(C(F)(F)F)cn1)[C@@H](Cc1ccc(Cl)cc1)c1cccc(C#N)c1 | – | – | 13 µM (active) | 9.2 µM (active) |
| CC1=CC(=O)C[C@H]2[C@@H]1CC[C@@H](C)[C@]21CO[C@H](c2ccoc2)C1=O | – | – | inactive | inactive |
| CCOc1ccc(Cc2nc(-c3c(C)nc4ccccn34)cs2)cc1 | – | – | 0.0366 µM (active) | 0.0184 µM (active) |
| C=C(C(=O)O[C@H]1C/C(C)=C/CC/C(CO)=C/[C@H]2OC(=O)C(=C)[C@H]12)C(O)CO (stereo partly specified) | – | – | 2.02 µM (active) | 0.904 µM (active) |
| CC1C(=O)OCC2=CC[N+]3([O-])CCC(OC(=O)C(C)(O)C1(C)O)C23 (stereo unspecified) | – | – | inactive | inactive |
| CCCn1c(=O)c2[nH]c(-c3ccc(OCC(=O)O)cc3)nc2n(CCC)c1=O | – | – | inactive | inactive |
| COc1cc2c(cc1OC)-c1[nH]nc(Nc3cccc(F)c3)c1C2 | – | – | 0.082 µM (active) | 0.0731 µM (active) |
| Cc1cc(CN)cc(C)c1NC(=O)c1ccc(-c2cc(Cl)ccc2Cl)o1 | – | – | 6.51 µM (active) | 9.2 µM (active) |
| Cc1cc(C)c(-c2csc(NC(=O)c3ccccc3)n2)c(C)c1 | – | – | 6.51 µM (active) | 11.6 µM (active) |
| CC(C)(CC(=O)N1CCCC1)NCC(=O)N1C[C@@H](F)C[C@H]1C#N | – | – | inactive | inactive |
| CCCc1[nH]nc2c1C(c1cc(Cl)cc(Cl)c1O)C(C#N)=C(N)O2 (stereo unspecified) | – | – | 16.4 µM (active) | 16.4 µM (active) |
